Reference: PubChem BioAssay AID2716 (Broad Institute, 2010)
About 3,300 (1%) of roughly 320,000 compounds were called active.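 The calls were made as follows: active = every valid replicate shows activation above 250% relative to neutral control wells; inactive = the rest, any valid replicate at or below 250%.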 For the sample, actives were picked, then their nearest neighbours and some compounds at random.

Assay: restored growth of temperature-sensitive Mot1-301 yeast – S. cerevisiae, ATP luminescence, 38.5C, SUMOylation pathway inhibitor project, primary screen (AID 2716);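 also: OY570 slx delta 5 strain wells were the positive control but not used for scaling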
Conditions: S. cerevisiae Mot1-301 growth rescue, at 18.8 µM, stronger effect = higher value, percent above DMSO median, 100 means doubled

Growth rescue, active:
CCn1c(SCC(=O)N/N=C/c2ccccc2OCC(=O)O)nnc1-c1ccc(C(C)(C)C)cc1 746%
COc1cccc(CN(C)CC2CCCN(CCc3ccc(Cl)cc3)C2)c1OC (stereo not drawn) 535%
O=C(COC(=O)c1ccccc1C(=O)c1ccccc1)c1ccco1 524%
O=[N+]([O-])/C=C/c1ccc2c(ccn2Cc2ccccc2)c1 436%
O=C(CN1C(=O)/C(=C\c2ccc(C(F)(F)F)cc2)Sc2ccccc21)NCc1ccco1 963%
COc1cc(C(=O)OCC(=O)NC(C)CCc2ccccc2)cc(OC)c1OC (stereo not drawn) 788%
CC(C)n1c(O)c(N=Nc2ccccn2)c2ccccc21 421%
CN(C)C(=O)c1coc2nc3ccccc3nc12 924%
C=CC1=C(C(=O)O)N2C(=O)[C@@H](NC(=O)/C(=N/OCC(=O)O)c3csc(N)n3)[C@H]2SC1 328%
Cc1cc(C(=O)N/N=C\C(Br)=C\c2ccccc2)c(C)o1 558%
Cc1nc2sc(C(c3ccco3)N3CCOCC3)c(O)n2n1 (stereo not drawn) 853%
Cn1c(C(=O)NCCc2ccsc2)cc2c(=O)n(C)c3ccccc3c21 385%
CCCCC(=O)N/N=C(\C)CC(=O)Nc1cc(Cl)ccc1OC 1520%
O=C(OC1CCOC1=O)c1cccc(S(=O)(=O)Nc2ccc(F)cc2)c1 (stereo not drawn) 535%
CN(C)c1nc(=Nc2cccc(Cl)c2)ss1 331%
O=C(NCc1ccccc1Cl)C(=O)NCC1CCCN1S(=O)(=O)c1cccs1 (stereo not drawn) 454%
Cc1cccc(N(C(=O)c2ccc(CN3CCOCC3)o2)C(C(=O)NC2CCCCC2)c2ccc(F)cc2)c1 (stereo not drawn) 647%
Cc1ccc(N2C(=O)C3N=NN(CC(=O)N4N=C(c5cccc6ccccc56)CC4c4ccccc4)C3C2=O)cc1 (stereo not drawn) 376%
CCc1ccccc1NC1c2ccccc2C(=O)N1c1cccnc1 (stereo not drawn) 462%
O=C(Nc1nccs1)C1CCN(S(=O)(=O)c2ccc(Cl)c(C(F)(F)F)c2)CC1 639%

Growth rescue, inactive:
Cc1ccc(C(=O)OCC(=O)N2CCCCCC2)cc1S(=O)(=O)N1CCOCC1 6.73%
COc1ccc(CNC(=O)c2cc(C(=O)C3CC3)c[nH]2)cc1 -7.94%
CN(CCO)c1ccc(/C=N/Nc2nncc3ccccc23)cc1 20.6%
COc1ccc(Cc2nnc(SCC(=O)Nc3ccc(C)c(Cl)c3)[nH]c2=O)cc1 60.7%
COc1ccc(NC(=O)COC(=O)Cn2c(C)nc3ccccc32)cc1OC -5.7%
Cc1cc(C)cc(C(=O)NC2C(=O)N3C(C(=O)O)=C(CSc4nnc(C)s4)CSC23)c1 (stereo not drawn) -7.63%
COc1cc(NC(=O)CN(C)S(=O)(=O)c2ccc3nc(C)sc3c2)cc(OC)c1 -12.8%
O=C(OC1CCCCC1=O)c1cccc(S(=O)(=O)NCc2ccccc2)c1 (stereo not drawn) 12.9%
O=C1C=CN2CCCC2CC1 (stereo not drawn) 51.5%
Cc1ccc2[nH]c(=O)c(CC(=O)O)c(-c3ccccc3)c2c1 -1.66%
Cc1cccc(OCC(=O)NCCNC(=O)c2cccnc2)c1 220%
CN(CC(=O)NCc1cccnc1)S(=O)(=O)c1cc(Cl)ccc1Cl 249%
COC(=O)Cc1ccc(OC(=O)C2CCN(S(=O)(=O)c3ccc(OC)c(OC)c3)CC2)cc1 -14.9%
Cn1c(=O)c2c(ncn2CCc2ccccc2)n(C)c1=O 43.8%
CCCCn1c(-c2cccc(C)c2)nc2cc3[nH]c(=O)c(C(C)C)nc3cc21 -29.3%
COc1cccc(CN(C)CC(=O)NCc2ccccc2Cl)c1OC 10.7%
Cc1nn(Cc2ccccc2)c(C)c1NS(=O)(=O)c1ccccc1 0.754%
CC(C)(C)c1nnc(N/N=C/c2ccc(O)cc2)n(N)c1=O -10.1%
COc1ccc(CNC(=O)COc2cccnc2[N+](=O)[O-])cc1 -4.39%
CN(CCc1ccccc1)c1ccc([N+](=O)[O-])cn1 9.85%
O=c1c2ccccc2nnn1CSc1nnnn1-c1ccccc1 0.362%
O=C(O)CCCCCCCCCC[n+]1ccccc1 17.1%
CC(CCc1ccccc1)NC(=O)COC(=O)c1ccc(F)cc1 (stereo not drawn) 11.7%
Nc1cc(N)nc(SCc2cccc(F)c2)n1 35.9%
Cc1cn(C)c(=O)n(C)c1=O 274%
Cn1cncc1C#Cc1c(-c2ccsc2)sc2ccccc12 17.7%
COc1ccccc1CNC(=O)[C@@H]1CCCN1C(=O)[C@@H]1Cc2ccccc2CN1C(=O)OC(C)(C)C -1.52%
CCC(C(=O)NC1CCCCC1)N(C(=O)c1snc(C(N)=O)c1N)c1ccc(OC)cc1OC (stereo not drawn) -10.5%
CC12CN(NC(=O)c3ccc(Cl)cc3)C3(C#N)CC1CCC23C (stereo not drawn) 42.1%
Cc1ccc(S(=O)(=O)C2(S(=O)(=O)c3ccc(C)cc3)CCCC2)cc1 -9.93%
O=C(COc1ccc(Cl)cc1)NCc1nnc(SCC(=O)NCC2CCCO2)o1 (stereo not drawn) 1.67%
CCNc1nc(N)nc(Oc2ccc(OCC)nn2)n1 5.12%
COc1ccc(OC)c(NC(=O)COC(=O)Cc2ccsc2)c1 24.6%
Cc1ccccc1OCCC(=O)Nc1c(C)n(C)n(-c2ccccc2)c1=O -23.7%
C[C@H](CO)N1C[C@H](C)[C@H](CN(C)CC2CC2)Oc2ccc(NC(=O)CCN3CCOCC3)cc2C1=O -13.9%
O=C(OCC(=O)N1CCc2ccccc21)C1CCCN1S(=O)(=O)c1ccc(Cl)cc1 (stereo not drawn) 4.88%
Cc1ccnc(N2C(=O)c3ccccc3C2Nc2ccc3c(c2)OCCO3)c1 (stereo not drawn) -14%
COc1ccc(OCC(=O)N2CCN(C(=O)COc3ccccc3)CC2)cc1 -6.56%
CCCCCCCCCCCCN1[C@@H](CC(C)=O)c2cc(F)cc(F)c2S1(=O)=O -17.6%
CCc1ccc(S(=O)(=O)N/N=C\c2ccc([N+](=O)[O-])o2)cc1 -9.87%
Cc1nc2sc(C(c3ccco3)N3CCC4(CC3)OCCO4)c(O)n2n1 (stereo not drawn) -10%
CCc1ccc(C(=O)COC(=O)c2ccco2)cc1 2.04%
O=C(NC1CCCC1)C(c1ccc(N2CCOCC2)cc1)N(C(=O)c1ccco1)c1ccccc1F (stereo not drawn) 95.4%
CC(=C/c1ccccc1)/C=N/NC(=O)c1cc(C)oc1C 2.01%
Cc1ccc(-n2c(SCC(=O)Nc3ccc4c(c3)OCO4)nnc2-c2ccoc2C)cc1 -1.21%
Cc1ccc(NC(=O)[C@H](Cc2ccccc2)NC(=O)C2CCNCC2)cc1 2.72%
CCCNC(=O)CCn1cc(-c2ccc(OC)cc2)nc1CCN -5.76%
COc1ccccc1NS(=O)(=O)c1ccc(C)c(C(=O)NNC(=O)c2csc(N3CCOCC3)n2)c1 6.56%
N#Cc1c(-c2ccccc2)nc(SCc2ccc([N+](=O)[O-])cc2)[nH]c1=O 10.6%
Clc1ccc(Nc2ccc3ccccc3n2)cc1 30.7%
O=C(CSCc1ccc(Cl)cc1)N1CCN(Cc2ccc3c(c2)OCO3)CC1 194%
Cc1ccccc1CN1CCNC(=O)C1CC(=O)NCCC1=CCCCC1 (stereo not drawn) -4.34%
CC(Sc1ncnc2c1cnn2-c1ccccc1)C(=O)Nc1ccc(N2CCOCC2)cc1 (stereo not drawn) -16.6%
Cc1ccc(-n2c(SCC(=O)NCCC3=CCCCC3)nc3n[nH]c(C)c3c2=N)cc1Cl 4.94%
COc1cc(NC(=O)C2=CC(c3ccc(C)cc3)=NS(=O)(=O)N2C)cc(OC)c1OC 18.9%
COc1ccc(N2CCN(C(=O)COC(=O)c3cccc(S(=O)(=O)Nc4ccccc4OC)c3)CC2)cc1 -0.984%
O=C(OCCN1C(=O)c2ccccc2C1=O)[C@@H]1CC(O)CN1S(=O)(=O)c1ccccc1[N+](=O)[O-] (stereo partly drawn) -16.3%
CC1(c2ccccc2)NC(=O)N(CC(=O)Nc2cc(Cl)ccc2N2CCOCC2)C1=O (stereo not drawn) 268%
Nc1nonc1-n1nnc(C(=O)N/N=C/c2cc(Br)ccc2O)c1CSC1=NCCS1 -10.1%
O=C(NCCc1nnc2ccc(SCC(=O)N3CCOCC3)nn12)c1ccccc1 -18.2%
CCOc1cc(/C=N/NC(=O)c2cc(-c3ccccc3)nc3ccccc23)ccc1O 15.1%
Cc1ccc(CNC(=O)C2(C(F)(F)F)C/C(=C\Cc3ccccc3)CCCO2)o1 (stereo not drawn) 17.2%
Cc1ccc(-c2nc(COC(=O)c3c(C)noc3C)cs2)cc1 0.699%
Cc1cc(OC(C)C(=O)Nc2ccc(S(=O)(=O)Nc3onc(C)c3C)cc2)cc(C)c1Cl (stereo not drawn) -7.5%
COc1cccc(CNC(=O)Cn2c(=O)oc3cc(S(=O)(=O)N4CCCCC4)ccc32)c1 4.01%
Cc1cccc2c1N(CCOc1ccccc1)C(=O)C2=O -12.8%
COC(=O)c1cc2n(n1)CCCNC2=O 0.35%
CCN(CC)c1ccc(NC(=O)C2CCC(CNc3c(N4CCCC4)c(=O)c3=O)CC2)c(C)c1 (stereo not drawn) 6.64%
COc1ccccc1C(=O)NCC(=O)OCC(=O)Nc1nnc(-c2ccccc2)o1 0.619%
COC(=O)c1ccc(OC(=O)c2nn(C)cc2Cl)c(OC)c1 -16.8%
Cn1c(=O)c2c(SCC(=O)NCC3CCCO3)nc(CC(C)(C)C)nc2n(C)c1=O (stereo not drawn) 4.63%
CC(C)(C)c1cc(C(=O)NN)n(Cc2ccc(Cl)cc2Cl)n1 207%
COc1ccc(CCN2C(=O)N(c3ccc(OC)cc3)C(=O)C2CC(=O)Nc2ccc(OC)cc2)cc1 (stereo not drawn) -12.2%
